# Measured values taken from PubChem BioAssay (EPA / NIEHS).
# Records with an inconclusive call do not appear. The source made the active and inactive calls. The calls were made as follows, unless noted: active = hit-call score of the fitted dose curve at least 0.9, where 1 is the maximum; inactive = score below 0.9.
# Legend:
# [1] = molecular target: Bile acid receptor (Homo sapiens) (UniProt Q96RI1); test: ATG_FXR_TRANS: Attagene TRANS-FACTORIAL HepG2 Assay for Farnesoid X Receptor (FXR) (AID 2282979; active = hit-call score of the fitted dose curve at least 0.9, where 1 is the maximum;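 also: hits raise reporter mRNA above DMSO so AC50 marks FXR activation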); details: HepG2 Attagene TRANS FXR-GAL4 reporter transcription
# Bile acid receptor (Homo sapiens), sequence (Q96RI1 whole entry, looked up, the tested form may be a part): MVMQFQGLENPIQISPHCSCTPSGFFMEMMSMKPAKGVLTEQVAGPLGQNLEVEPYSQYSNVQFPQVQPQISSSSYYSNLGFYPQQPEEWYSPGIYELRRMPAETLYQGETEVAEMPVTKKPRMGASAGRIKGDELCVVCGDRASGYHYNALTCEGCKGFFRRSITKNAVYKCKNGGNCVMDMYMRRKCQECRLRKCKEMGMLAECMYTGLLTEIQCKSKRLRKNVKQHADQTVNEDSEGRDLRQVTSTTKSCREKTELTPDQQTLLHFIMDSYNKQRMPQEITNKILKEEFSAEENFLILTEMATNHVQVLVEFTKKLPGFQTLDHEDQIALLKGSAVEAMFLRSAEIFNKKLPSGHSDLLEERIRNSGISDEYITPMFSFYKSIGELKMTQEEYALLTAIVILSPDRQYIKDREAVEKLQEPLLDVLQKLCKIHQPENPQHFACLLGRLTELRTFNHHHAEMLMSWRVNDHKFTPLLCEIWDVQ
# In short: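 Reporter transcripts from transfected HepG2 cells were measured 24 h after dosing, using RT-PCR with capillary electrophoresis of 6-FAM-labelled fragments. The read-out reflects activity of exogenous FXR-Gal4 chimera on GAL4-UAS units, with induction relative to DMSO.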
# [2] = ATG_M_32_TRANS: Attagene TRANS-FACTORIAL HepG2 Assay for M32 Transcription Factor (Internal Marker) (AID 2282984; active = hit-call score of the fitted dose curve at least 0.9, where 1 is the maximum;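 also: transcript level of a background control reporter unit measured by RT-PCR and capillary electrophoresis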); details: HepG2 Attagene TRANS M32 internal marker reporter
# In short: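 Read-out: fluorescent reporter cDNA fragments resolved by capillary electrophoresis after RT-PCR of total RNA. Transfected HepG2 cells were exposed to chemical for 24 h. Activity scored in the positive direction relative to DMSO.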
# [3] = molecular target: Nuclear receptor subfamily 4 group A member 2 (Homo sapiens) (UniProt P43354); test: ATG_NURR1_TRANS: Attagene TRANS-FACTORIAL HepG2 Assay for human Nuclear Receptor Related Protein 1 (NURR1) (AID 2282985; active = hit-call score of the fitted dose curve at least 0.9, where 1 is the maximum); details: HepG2 Attagene TRANS reporter, mRNA readout
# Nuclear receptor subfamily 4 group A member 2 (Homo sapiens), sequence (P43354 whole entry, looked up, the tested form may be a part): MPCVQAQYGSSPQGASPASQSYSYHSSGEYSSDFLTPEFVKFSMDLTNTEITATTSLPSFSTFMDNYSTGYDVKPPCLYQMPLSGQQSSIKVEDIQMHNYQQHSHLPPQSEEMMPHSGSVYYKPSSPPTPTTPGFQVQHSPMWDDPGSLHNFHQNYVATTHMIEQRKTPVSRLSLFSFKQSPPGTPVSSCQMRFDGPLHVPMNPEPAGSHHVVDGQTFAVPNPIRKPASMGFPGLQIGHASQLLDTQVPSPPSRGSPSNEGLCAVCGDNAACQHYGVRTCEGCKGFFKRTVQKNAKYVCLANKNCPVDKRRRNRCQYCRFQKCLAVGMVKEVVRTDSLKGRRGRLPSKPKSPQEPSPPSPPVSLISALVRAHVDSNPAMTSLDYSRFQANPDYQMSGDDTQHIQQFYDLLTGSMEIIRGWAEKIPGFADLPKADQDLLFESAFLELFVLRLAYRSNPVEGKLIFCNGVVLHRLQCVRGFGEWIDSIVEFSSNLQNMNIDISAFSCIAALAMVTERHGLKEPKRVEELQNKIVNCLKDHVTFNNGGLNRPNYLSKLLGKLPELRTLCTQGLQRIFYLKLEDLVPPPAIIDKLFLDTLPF
# In short: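 Read-out: reporter mRNA induction by RT-PCR plus capillary electrophoresis with fluorescence detection, after 24 h dosing of transfected HepG2 cells. Exogenous NR-Gal4 chimera activity drives GAL4-UAS reporter; activity fitted upward versus DMSO.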
# [4] = molecular target: Transcriptional activator Myb (Homo sapiens) (UniProt P10242); test: ATG_Myb_CIS: Attagene CIS-FACTORIAL HepG2 Assay for human Myeloblastosis (Myb) Proto-Oncogene Transcription Factor (AID 2282986); details: HepG2 Attagene CIS-FACTORIAL Myb reporter transcription; actives raise or lower the signal
# Transcriptional activator Myb (Homo sapiens), sequence (P10242 whole entry, looked up): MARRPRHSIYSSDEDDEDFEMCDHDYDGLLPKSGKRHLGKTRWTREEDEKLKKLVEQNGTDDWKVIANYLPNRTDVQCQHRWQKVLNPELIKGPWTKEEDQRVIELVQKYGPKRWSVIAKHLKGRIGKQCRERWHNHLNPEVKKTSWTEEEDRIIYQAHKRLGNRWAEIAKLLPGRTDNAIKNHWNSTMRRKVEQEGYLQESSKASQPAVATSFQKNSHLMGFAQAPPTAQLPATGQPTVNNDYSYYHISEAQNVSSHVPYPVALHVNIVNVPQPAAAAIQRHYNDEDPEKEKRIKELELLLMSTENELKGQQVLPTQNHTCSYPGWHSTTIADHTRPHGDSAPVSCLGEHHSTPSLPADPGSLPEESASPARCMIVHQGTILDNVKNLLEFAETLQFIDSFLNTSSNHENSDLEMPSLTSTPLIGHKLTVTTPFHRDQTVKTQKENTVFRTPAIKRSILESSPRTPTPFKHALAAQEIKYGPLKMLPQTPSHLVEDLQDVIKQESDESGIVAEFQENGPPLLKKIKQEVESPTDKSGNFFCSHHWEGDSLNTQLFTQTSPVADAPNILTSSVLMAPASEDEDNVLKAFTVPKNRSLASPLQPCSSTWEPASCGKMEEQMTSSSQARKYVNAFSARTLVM
# In short: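 Transiently transfected HepG2 cells carrying a multiplexed cis-promoter reporter set report endogenous Myb activity after 24 h compound exposure. Reporter mRNA is read by RT-PCR with capillary electrophoresis of fluorescent products, fitted bidirectionally against DMSO.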
# [5] = molecular target: Nuclear respiratory factor 1 (Homo sapiens) (UniProt Q16656); test: ATG_NRF1_CIS: Attagene CIS-FACTORIAL HepG2 Assay for human Nuclear Respiratory Factor 1 (NRF1) Orphan Gene (AID 2282987); details: HepG2 NRF1 cis-element reporter, Attagene multiplex; actives raise or lower the signal
# Nuclear respiratory factor 1 (Homo sapiens), sequence (Q16656 whole entry, looked up): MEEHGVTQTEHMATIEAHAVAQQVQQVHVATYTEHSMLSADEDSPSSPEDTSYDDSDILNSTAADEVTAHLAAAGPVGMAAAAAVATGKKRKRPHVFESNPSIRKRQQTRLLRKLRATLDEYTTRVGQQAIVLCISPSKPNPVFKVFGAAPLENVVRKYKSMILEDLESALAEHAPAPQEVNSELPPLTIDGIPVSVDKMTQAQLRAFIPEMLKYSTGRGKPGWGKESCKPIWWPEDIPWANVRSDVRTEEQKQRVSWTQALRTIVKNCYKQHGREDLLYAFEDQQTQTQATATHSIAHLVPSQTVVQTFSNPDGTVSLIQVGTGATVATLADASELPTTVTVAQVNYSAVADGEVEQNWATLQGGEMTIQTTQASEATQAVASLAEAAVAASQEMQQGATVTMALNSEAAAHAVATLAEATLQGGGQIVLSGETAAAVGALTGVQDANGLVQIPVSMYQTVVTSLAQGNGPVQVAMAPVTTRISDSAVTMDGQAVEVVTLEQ
# In short: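 HepG2 cells transiently transfected with multiple cis-regulated reporter units, exposed 24 h. Reporter mRNAs measured by RT-PCR, fluorescent labelling, HpaI digestion and capillary electrophoresis; bidirectional fitting against DMSO.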
# [6] = molecular target: Myc proto-oncogene protein (Homo sapiens) (UniProt P01106); test: ATG_Myc_CIS: Attagene CIS-FACTORIAL HepG2 Assay for human Myelocytomatosis (Myc) Proto-Oncogene Transcription Factor (AID 2282990); details: HepG2, Attagene cis-reporter transcription factor activity; actives raise or lower the signal
# Myc proto-oncogene protein (Homo sapiens), sequence (P01106 whole entry, looked up): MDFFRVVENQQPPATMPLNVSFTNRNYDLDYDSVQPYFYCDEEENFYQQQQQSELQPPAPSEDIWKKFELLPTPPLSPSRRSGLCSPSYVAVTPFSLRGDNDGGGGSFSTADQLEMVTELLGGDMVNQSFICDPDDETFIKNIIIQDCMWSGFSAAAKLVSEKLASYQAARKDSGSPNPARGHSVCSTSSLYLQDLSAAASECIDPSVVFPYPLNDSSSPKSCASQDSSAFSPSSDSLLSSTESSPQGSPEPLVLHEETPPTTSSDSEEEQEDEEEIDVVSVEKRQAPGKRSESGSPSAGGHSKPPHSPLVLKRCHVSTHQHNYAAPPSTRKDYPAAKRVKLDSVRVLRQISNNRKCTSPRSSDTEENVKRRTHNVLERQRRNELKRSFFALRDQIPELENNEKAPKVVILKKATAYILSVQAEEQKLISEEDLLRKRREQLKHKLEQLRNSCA
# In short: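 Transiently transfected HepG2 cells bearing cis-promoter reporter units for endogenous transcription factors; 24 h exposure. Reporter mRNA measured by RT-PCR, 6-FAM primer extension, HpaI cut and capillary electrophoresis; bidirectional fit relative to DMSO.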
# [7] = ATG_NF_kB_CIS: Attagene CIS-FACTORIAL HepG2 Assay for human Nuclear Factor Kappa B (NF-kB) (AID 2282991); details: HepG2 Attagene cis-factorial NF-kB reporter mRNA; actives raise or lower the signal
# In short: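 HepG2 cells transfected with cis-promoter-driven reporter units, so endogenous transcription factor activity is measured. Reporter mRNA quantified 24 h after dosing by RT-PCR and capillary electrophoresis, with bidirectional fitting against DMSO.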
# [8] = ATG_NRF2_ARE_CIS: Attagene CIS-FACTORIAL HepG2 Assay for human Nuclear Factor Erythroid 2 Related Factor 2 (NFR2) response to Antioxidant Response Elements (ARE) (AID 2282992); details: HepG2 Attagene ARE/NRF2 reporter, transcription factor activity; actives raise or lower the signal;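 as to AC50: reporter mRNA level measured by RT-PCR and capillary electrophoresis fluorescence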
# In short: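 Readout: reporter mRNA quantified by RT-PCR plus FAM-labelled primer extension, HpaI digestion and capillary electrophoresis, 24 h after dosing transfected HepG2 cells. Gain or loss of signal is fitted bidirectionally against DMSO baseline.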
# [9] = ATG_Oct_MLP_CIS: Attagene CIS-FACTORIAL HepG2 Assay for human Octamer-Binding Transcription Factor (Oct) (AID 2282993); details: HepG2 Attagene cis-factorial Oct reporter, mRNA; actives raise or lower the signal
# In short: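 Using HepG2 cells bearing transfected cis-reporter constructs, mRNA induction was read after 24 h by fluorescent RT-PCR and capillary electrophoresis, with DMSO defining baseline for gain- or loss-of-signal fits.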
# [10] = molecular target: Cellular tumor antigen p53 (Homo sapiens) (UniProt P04637); test: ATG_p53_CIS: Attagene CIS-FACTORIAL HepG2 Assay for human p53 Transcription Factor (AID 2282994); details: HepG2 p53 cis-element reporter, Attagene mRNA; actives raise or lower the signal
# Cellular tumor antigen p53 (Homo sapiens), sequence (P04637 whole entry, looked up): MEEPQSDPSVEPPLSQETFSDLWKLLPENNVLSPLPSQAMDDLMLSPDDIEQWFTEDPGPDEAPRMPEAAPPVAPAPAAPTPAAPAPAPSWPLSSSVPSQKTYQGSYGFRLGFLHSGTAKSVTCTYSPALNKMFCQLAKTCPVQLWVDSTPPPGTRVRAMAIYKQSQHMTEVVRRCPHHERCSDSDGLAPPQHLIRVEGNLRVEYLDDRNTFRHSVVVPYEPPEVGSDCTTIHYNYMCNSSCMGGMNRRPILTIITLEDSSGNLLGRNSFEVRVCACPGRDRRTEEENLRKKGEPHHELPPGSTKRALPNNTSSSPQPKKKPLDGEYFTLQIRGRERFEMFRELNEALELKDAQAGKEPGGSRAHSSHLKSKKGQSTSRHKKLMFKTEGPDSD
# In short: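 Read-out: reporter mRNA by RT-PCR plus capillary electrophoresis with fluorescence detection. Human HepG2 liver cells carried transfected multi-reporter cis-element constructs, dosed 24 h. Gain or loss of signal fitted bidirectionally against DMSO control.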
# [11] = BSK_3C_TissueFactor: BioMAP Diversity Plus: 3C Assay for Tissue Factor Biomarker Activity (AID 2282997); details: BioMAP 3C HUVEC, tissue factor biomarker readout; actives raise or lower the signal
# In short: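 Tissue factor on primary human umbilical vein endothelium was read by ELISA 24 h after dosing, gain or loss relative to DMSO. Cytotoxicity ran alongside via SRB (0.1%, TCA-fixed, 560 nm).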
# [12] = BSK_3C_VCAM1: BioMAP Diversity Plus: 3C Assay for Vascular cell adhesion molecule 1 (VCAM1) Biomarker Activity (AID 2282999); details: BioMAP 3C HUVEC, VCAM1 ELISA, cytokine-stimulated; actives raise or lower the signal
# In short: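 HUVEC primary cells, 24 h compound exposure; VCAM-1 by ELISA; gain/loss of signal fitted bidirectionally vs DMSO baseline.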
# [13] = BSK_4H_Eotaxin3: BioMAP Diversity Plus: 4H Assay for Eotaxin 3 Biomarker Activity (AID 2283000); details: primary human endothelial cells (HUVEC); actives raise or lower the signal;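 as to outcome: CCL26 protein level quantified by ELISA in parallel with SRB cytotoxicity check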
# In short: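 Human umbilical vein endothelial cells (BSK_4H system) dosed with test chemical; Eotaxin-3 (CCL26) measured by ELISA 24 h after dosing. Bidirectional curve fitting relative to DMSO negative control as baseline.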
# [14] = molecular target: Oxysterols receptor LXR-alpha (Homo sapiens) (UniProt Q13133); test: ATG_LXRa_TRANS: Attagene TRANS-FACTORIAL HepG2 Assay for human Liver X Receptor alpha (LXRa) (AID 2282980; active = hit-call score of the fitted dose curve at least 0.9, where 1 is the maximum); details: HepG2 Attagene TRANS reporter, LXRa transactivation
# Oxysterols receptor LXR-alpha (Homo sapiens), sequence (Q13133 whole entry, looked up, the tested form may be a part): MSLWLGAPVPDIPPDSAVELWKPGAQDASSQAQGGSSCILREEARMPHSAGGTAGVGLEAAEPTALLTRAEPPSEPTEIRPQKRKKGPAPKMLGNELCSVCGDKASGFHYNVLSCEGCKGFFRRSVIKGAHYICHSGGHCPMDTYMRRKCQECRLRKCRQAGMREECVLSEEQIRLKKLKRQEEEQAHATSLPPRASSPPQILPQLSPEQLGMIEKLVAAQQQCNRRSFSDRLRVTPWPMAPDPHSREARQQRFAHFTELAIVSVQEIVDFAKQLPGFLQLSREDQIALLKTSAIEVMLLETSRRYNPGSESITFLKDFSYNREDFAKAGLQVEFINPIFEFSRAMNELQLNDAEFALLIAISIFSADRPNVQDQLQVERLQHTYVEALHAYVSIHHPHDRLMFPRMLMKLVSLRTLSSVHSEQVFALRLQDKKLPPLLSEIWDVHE
# In short: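 Chemical-induced reporter mRNA measured by RT-PCR with fluorescent labelling and capillary electrophoresis after 24 h dosing of transiently transfected HepG2 cells expressing exogenous NR-Gal4 chimeras; increases scored against DMSO baseline.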
# [15] = molecular target: Hepatocyte nuclear factor 4-alpha (Homo sapiens) (UniProt P41235); test: ATG_HNF4a_TRANS: Attagene TRANS-FACTORIAL HepG2 Assay for human Hepatocyte Nuclear Factor 4 alpha (HNF4a) (AID 2282982; active = hit-call score of the fitted dose curve at least 0.9, where 1 is the maximum); details: HepG2 HNF4a transactivation reporter, mRNA readout
# Hepatocyte nuclear factor 4-alpha (Homo sapiens), sequence (P41235 whole entry, looked up): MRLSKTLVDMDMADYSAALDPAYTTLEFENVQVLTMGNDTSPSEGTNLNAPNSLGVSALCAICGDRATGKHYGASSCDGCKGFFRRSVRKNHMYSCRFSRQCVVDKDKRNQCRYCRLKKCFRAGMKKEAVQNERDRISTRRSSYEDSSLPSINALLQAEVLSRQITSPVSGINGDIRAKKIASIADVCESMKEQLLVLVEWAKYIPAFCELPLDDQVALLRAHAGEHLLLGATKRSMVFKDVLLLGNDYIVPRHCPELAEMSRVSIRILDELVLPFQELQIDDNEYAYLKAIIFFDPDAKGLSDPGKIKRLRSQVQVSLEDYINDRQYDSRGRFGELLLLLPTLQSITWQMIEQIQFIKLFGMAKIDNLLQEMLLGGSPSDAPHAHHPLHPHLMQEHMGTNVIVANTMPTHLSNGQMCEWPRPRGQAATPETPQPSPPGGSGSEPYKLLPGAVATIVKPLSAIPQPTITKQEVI
# In short: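 Transient MRTU transfection of HepG2, 24 h dosing. Readout: reporter mRNA via RT-PCR + capillary electrophoresis, fluorescence; activity fit upward relative to DMSO control.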
# [16] = ATG_M_06_TRANS: Attagene TRANS-FACTORIAL HepG2 Assay for M06 Transcription Factor (Internal Marker) (AID 2282983; active = hit-call score of the fitted dose curve at least 0.9, where 1 is the maximum;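 also: reporter transcript level by RT-PCR then capillary electrophoresis fluorescence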); details: HepG2 Attagene TRANS M06 internal marker reporter
# In short: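 Background-control reporter readout: after 24 h chemical exposure of transiently transfected HepG2 (GAL4-UAS reporter units), mRNA quantified by RT-PCR with fluorescent labeling and capillary electrophoresis. Gain-of-signal fitting against DMSO baseline.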
# [17] = ATG_NFI_CIS: Attagene CIS-FACTORIAL HepG2 Assay for human Nuclear Factor I (NFI) (AID 2282989); details: HepG2 cis-regulatory reporter, NFI response element transcription; actives raise or lower the signal
# In short: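 Transfected HepG2 liver cells, exposed 24 h, supplied total RNA for oligo(dT) reverse transcription and reporter-specific PCR. Labelled, HpaI-cut fragments were sized by capillary electrophoresis; DMSO set the baseline for bidirectional fitting.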
# [18] = molecular target: human Peroxisome Proliferator-activated Receptor alpha (PPARa), PPARA (gene 5465) (UniProt Q07869); test: ATG_PPARa_TRANS: Attagene TRANS-FACTORIAL HepG2 Assay for human Peroxisome Proliferator-activated Receptor alpha (PPARa) (AID 2283001; active = hit-call score of the fitted dose curve at least 0.9, where 1 is the maximum)
# human Peroxisome Proliferator-activated Receptor alpha (PPARa), PPARA (gene 5465), sequence (Q07869 whole entry, looked up, the tested form may be a part): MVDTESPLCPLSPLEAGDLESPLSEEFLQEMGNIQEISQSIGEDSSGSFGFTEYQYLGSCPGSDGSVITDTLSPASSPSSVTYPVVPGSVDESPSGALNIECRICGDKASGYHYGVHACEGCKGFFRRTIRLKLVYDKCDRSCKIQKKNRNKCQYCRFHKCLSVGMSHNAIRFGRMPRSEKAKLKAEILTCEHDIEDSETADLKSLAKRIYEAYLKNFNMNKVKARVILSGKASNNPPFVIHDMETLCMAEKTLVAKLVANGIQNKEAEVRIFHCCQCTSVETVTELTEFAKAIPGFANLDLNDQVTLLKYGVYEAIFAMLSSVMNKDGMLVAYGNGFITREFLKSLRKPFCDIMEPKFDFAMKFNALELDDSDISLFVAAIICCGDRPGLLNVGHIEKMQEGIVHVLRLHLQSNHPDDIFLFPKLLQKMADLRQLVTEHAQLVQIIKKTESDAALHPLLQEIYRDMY
# In short: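 Transient HepG2 transfection, GAL4-UAS reporters, NR-Gal4 chimeras; 24 h compound exposure. Readout: reporter transcripts by RT-PCR, 6-FAM primer extension, HpaI digest, capillary electrophoresis. Positive direction vs DMSO baseline.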
# [19] = BSK_3C_uPAR: BioMAP Diversity Plus: 3C Assay for Urokinase-type plasminogen activator receptor (uPAR) Biomarker Activity (AID 2282998); details: BioMAP 3C HUVEC, uPAR biomarker ELISA; actives raise or lower the signal
# In short: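 In this endothelial cell-based assay, human umbilical vein primary cells were treated with chemicals and harvested at 24 h. uPAR was quantified using ELISA, with gains or losses fitted relative to DMSO controls.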
smiles,measurement,setting,value
CCOc1ccc(C(C)(C)COCc2cccc(Oc3ccccc3)c2)cc1,outcome,[1],inactive
same,outcome,[2],inactive
same,outcome,[3],inactive
same,outcome,[4],inactive
same,outcome,[5],inactive
same,outcome,[6],inactive
same,outcome,[7],inactive
same,outcome,[8],inactive
same,outcome,[9],inactive
same,outcome,[10],inactive
same,outcome,[11],inactive
same,outcome,[12],inactive
same,outcome,[13],inactive
O=C(O)C1C(C(=O)O)C2(Cl)C(Cl)=C(Cl)C1(Cl)C2(Cl)Cl (stereo not given),outcome,[14],inactive
same,outcome,[15],inactive
same,outcome,[16],inactive
same,outcome,[2],inactive
same,outcome,[4],inactive
same,outcome,[17],inactive
same,outcome,[6],inactive
same,outcome,[7],inactive
same,outcome,[8],inactive
same,outcome,[9],inactive
same,outcome,[10],inactive
same,outcome,[11],inactive
same,outcome,[12],inactive
same,outcome,[13],inactive
same,outcome,[18],inactive
COCCOCCO,outcome,[15],inactive
same,outcome,[16],inactive
same,outcome,[4],inactive
same,outcome,[5],inactive
same,outcome,[17],inactive
same,outcome,[6],inactive
same,outcome,[7],inactive
same,outcome,[8],inactive
same,outcome,[9],inactive
same,outcome,[11],inactive
same,outcome,[12],inactive
same,outcome,[13],inactive
same,outcome,[18],inactive
CN(C)C(=O)Cl,outcome,[16],inactive
same,outcome,[2],inactive
same,outcome,[4],inactive
same,outcome,[5],inactive
same,outcome,[6],inactive
same,outcome,[7],inactive
same,outcome,[8],inactive
same,outcome,[9],inactive
same,outcome,[11],inactive
same,outcome,[12],inactive
same,outcome,[13],inactive
same,outcome,[18],inactive
CC(Cl)CN(C)C (stereo not given),outcome,[14],inactive
same,outcome,[16],inactive
same,outcome,[2],inactive
same,outcome,[4],inactive
same,outcome,[17],inactive
same,outcome,[6],inactive
same,outcome,[7],inactive
same,AC50,[8],28.4 µM (active)
same,outcome,[9],inactive
same,outcome,[10],inactive
same,outcome,[11],inactive
same,outcome,[19],inactive
same,outcome,[12],inactive
same,outcome,[13],inactive
CSC(C)(C)C=NO,outcome,[16],inactive
same,outcome,[3],inactive
same,outcome,[4],inactive
same,outcome,[5],inactive
same,outcome,[6],inactive
same,outcome,[8],inactive
same,outcome,[9],inactive
same,outcome,[11],inactive
same,outcome,[19],inactive
same,outcome,[12],inactive
same,outcome,[13],inactive
same,outcome,[18],inactive
O=C(O)CF,outcome,[15],inactive
same,outcome,[16],inactive
same,outcome,[2],inactive
same,outcome,[3],inactive
same,outcome,[4],inactive
same,outcome,[5],inactive
same,outcome,[17],inactive
same,outcome,[6],inactive
same,outcome,[8],inactive
same,outcome,[9],inactive
same,outcome,[18],inactive
CCOS(=O)(=O)OCC,outcome,[16],inactive
same,outcome,[2],inactive
same,outcome,[4],inactive
same,outcome,[17],inactive
same,outcome,[6],inactive
same,outcome,[8],inactive
same,outcome,[9],inactive
same,outcome,[10],inactive
same,outcome,[11],inactive
same,outcome,[12],inactive
same,outcome,[13],inactive
same,outcome,[18],inactive
CCCCN(CCCC)SN(C)C(=O)Oc1cccc2c1OC(C)(C)C2,outcome,[15],inactive
same,outcome,[16],inactive
same,outcome,[3],inactive
same,outcome,[4],inactive
same,outcome,[5],inactive
same,outcome,[17],inactive
same,outcome,[6],inactive
same,outcome,[7],inactive
same,AC50,[8],31.6 µM (active)
same,outcome,[9],inactive
same,AC50,[11],20 µM (active)
same,AC50,[12],28.4 µM (active)
same,AC50,[13],29.3 µM (active)
